# Source: PubChem BioAssay (National Center for Advancing Translational Sciences (NCATS))
# TDP1 cell CPT: growth inhibition of DT40 Tdp1-/-;hTDP1 cells with camptothecin (screen for TDP1 inhibitors) | Potency, µM (doses to about 46.2 µM), inactives show at the top dose activity change, negative = growth inhibition, hits mostly inhibitors | chicken DT40 Tdp1-/-;hTDP1 cells + 20 nM CPT, ATP luminescence, 48 h | AID 686979 | actives 12% (n = 420,000); note: nearly all actives have a fitted effect of over 55% in size
#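 Chicken DT40 Tdp1-/- cells stably complemented with human TDP1 were seeded at 400 cells/well in medium containing 20 nM camptothecin, exposed to pin-transferred compounds, and grown at 37 °C for at least 48 hr. Viability was read as ATP luminescence.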
# TDP1 block: inhibitors of human tyrosyl-DNA phosphodiesterase TDP1; Q9NUW8; recombinant TDP1, AlphaScreen DNA substrate cleavage; Potency, µM (highest dose often 130 µM), for the others: top-dose activity change, negative = inhibition, actives largely listed as inhibitors; actives 0.28% (n = 350,000); AID 485290; note: nearly all actives have a fitted effect of over 40% in size
#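 Tdp1 1 nM final; 15 min RT w/ cpd; substrate 15 nM, 5 min; beads 10 ug/ml, 10 min; AlphaScreen read. Neg ctrl: no enzyme.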
# DT40 TDP1 no CPT: qHTS for Inhibitors of human tyrosyl-DNA phosphodiesterase 1 (TDP1): qHTS in cells in absence of CPT; DT40 Tdp1-/- hTDP1 cells, no CPT, ATP luminescence, 48 h; AID 686978, 2013; actives 15% (n = 420,000); Potency, µM (doses to about 46.2 µM), for inactives: at the highest dose activity change, negative = growth inhibition, usual class: inhibitors; note: nearly all actives have a fitted effect of over 55% in size
#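 A cellular qHTS used chicken DT40 cells lacking endogenous Tdp1 but carrying stably transfected human TDP1. Compounds were applied without camptothecin, and cell growth kinetics were judged by ATP-dependent luminescence after ≥48 hr.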
# RORgamma inh: inhibitors of mouse ROR gamma transcriptional activity | Potency, µM (doses to about 53.6 µM), inactives show top-dose activity change, negative = inhibition, actives largely listed as inhibitors | actives 5.4% (n = 310,000) | Drosophila S2 Gal4-RORgamma UAS-luciferase reporter, 20 h; note: nearly all actives have a fitted effect of over 60% in size
# Target sequence (P51450 whole entry, looked up, the tested form may be a part): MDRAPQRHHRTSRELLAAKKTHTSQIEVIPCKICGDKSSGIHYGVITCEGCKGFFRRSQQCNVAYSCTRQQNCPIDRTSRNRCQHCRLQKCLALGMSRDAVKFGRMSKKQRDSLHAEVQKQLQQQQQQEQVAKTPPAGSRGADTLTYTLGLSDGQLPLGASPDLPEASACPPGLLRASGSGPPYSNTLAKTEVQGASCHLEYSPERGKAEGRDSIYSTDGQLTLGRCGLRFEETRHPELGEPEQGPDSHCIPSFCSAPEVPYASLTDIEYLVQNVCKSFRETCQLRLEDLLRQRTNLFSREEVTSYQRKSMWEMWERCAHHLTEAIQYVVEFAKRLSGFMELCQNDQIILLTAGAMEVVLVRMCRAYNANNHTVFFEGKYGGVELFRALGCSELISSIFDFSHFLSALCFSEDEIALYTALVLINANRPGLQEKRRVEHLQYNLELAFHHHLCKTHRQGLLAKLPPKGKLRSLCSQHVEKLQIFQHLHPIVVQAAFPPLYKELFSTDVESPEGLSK
#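 Drosophila Schneider cells stably carrying a metallothionein-driven Gal4 DBD–ROR gamma fusion and a UAS-Photinus luciferase reporter were exposed to compound for 1 hr, then induced with copper sulfate (700 uM final) for 20 hr at ambient temperature before luminescence reading.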
# VP16 counter: counter-screen for ROR gamma inhibitors: Gal4-VP16 reporter; Drosophila S2 Gal4-VP16 UAS-luciferase, luminescence, 20 h; Potency, µM (highest dose often 53.6 µM), inactives show at the top dose activity, negative = inhibition, most hits filed as inhibitors; actives 3.5% (n = 310,000); AID 2546;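 note: Gal4-VP16 expression switched on by copper sulfate through the metallothionein promoter; nearly all actives have a fitted effect of over 50% in size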
# Numbers without * were called inactive; u = inconclusive; x = no result given; ! = not confirmed by another sample; [ ] = remark or other dose. Hits are enriched below; roughly 19% of the tested compounds scored in any of these assays. Calls come from the whole dose curve; as a rule, active = well fitted curve in the direction sought with a large enough effect; inconclusive = small, poorly fitted or top-dose-only effect, or another doubt; inactive = no such curve, though single readings can be large; an effect the other way counts as inactive or inconclusive. % is set by controls: 0 for no effect and ±100 for the full control effect; potency is the fitted concentration of half-maximal effect.
SMILES,TDP1 cell CPT,TDP1 block,DT40 TDP1 no CPT,RORgamma inh,VP16 counter
O=[N+]([O-])c1cccc(-c2ccc(/C=N/NC(=S)Nc3cccc(F)c3)o2)c1,0%,x,18µM*,0.89µM*,7.1µM*
COc1cccc(N2CCN(S(=O)(=O)c3cc4c(cc3Cl)NC(=O)CO4)CC2)c1,9%,x,-10%,-33%,-9%
COC(=O)c1ccc(/C=C2\SC(=S)N(CCCC(=O)NCCCN3CCOCC3)C2=O)cc1,u,x,23µM*,2.2µM*,1.8µM*
Cc1ccc(Nc2nc(N)nc(CN3CCc4ccccc4C3)n2)cc1,18µM*,7%,u,u,-11%
Cc1ccc(NC(=O)/C(C#N)=C/c2ccc(C)o2)cc1,-7%,6%[12.3 µM],-17%,x,x
Cc1ccnc(Nc2nc3ccccc3o2)n1,u,5%,21µM*,4.5µM*,7.9µM*
CN(C)C(=S)Nc1ccc2ccccc2c1,-2%,0%,u,16µM*,u
O=C(OCc1ccccc1)N1CCC2CC1c1cc(-c3ccccc3)ccc12 (stereo not drawn),u,x,23µM*,x,x
Cc1cccc(C)c1-n1nnnc1C(c1ccnc2ccccc12)N(C)Cc1ccccc1 (stereo not drawn),u,x,16µM*,x,x
COc1cccc(NC2=Nc3cccc4cccc2c34)c1,-29%,3%,u,u,u
C[C@H](NC(=O)c1nc[nH]c1C(=O)NCCCCCNC(=O)OC(C)(C)C)C(=O)OC(C)(C)C,18µM*,6%,16µM*,-52%,-11%
COc1ccc(/C=C/c2nc(C#N)c(NC3CCCCC3)o2)cc1OC,21µM*,7%,21µM*,x,x
COc1cccc(C(=O)NCCCNc2nc3cc(C)cc(C)c3cc2C#N)c1,u,x,26µM*,x,x
CCCCn1c(=O)c2oc3ccccc3c2n(Cc2cccc(F)c2)c1=O,u,0%,u,x,x
CCOc1ccc(C(=O)Nc2cc(-c3nc4ccccc4[nH]3)ccc2C)cc1[N+](=O)[O-],u,8%,u,30%,-5%
CC(C)(C)C1CCc2nc(NC(=O)c3cccc(Cl)c3)sc2C1 (stereo not drawn),u,6%,23µM*,x,x
Cc1ccc(C(=O)c2c(N)c(-c3nc(-c4ccc5c(c4)OCO5)cs3)c3ccccn23)cc1C,-10%,0%,-26%,x,x
COc1ccc(NC(=O)C2=NN(c3ccccc3)C(=O)CC2)cn1,u,0%,-21%,x,x
Cc1cc(C)nc(/N=C(\N)N2CCCCCC2)n1,4%,3%,u,-33%,-6%
CCOc1ccc(-c2csc(/C(C#N)=C/c3ccc(Br)cc3)n2)cc1,-9%,-14%[12.3 µM],-17%,x,x
COc1ccc(CNC(=O)C[C@@H]2C[C@H]3c4cc(NC(=O)C5CCC5)ccc4O[C@H]3[C@@H](CO)O2)cc1,-13%,x,u,x,x
COc1ccc(Nc2ccccc2N)cc1,u,6%,21µM*,u,u
CCOc1ccc(C(=O)N2CCC(c3nc(-c4ccc(S(=O)(=O)N5CCCC5)cc4)no3)CC2)cc1,21µM*,5%,23µM*,x,x
Cc1cccc(N2CCN(C(=O)CCS(=O)(=O)c3ccc(Br)cc3)CC2C)c1 (stereo not drawn),u,x,u,10%,-5%
COc1cc(-c2c(OC)cccc2OC)cc2c1OCCN(C(=O)CCn1nc(C)cc1C)C2,-5%[9.04 µM],x,-17%,x,x
SMILES,TDP1 cell CPT,TDP1 block,DT40 TDP1 no CPT,RORgamma inh,VP16 counter
Cc1noc(C)c1S(=O)(=O)N(C)C[C@H]1Oc2c(NC(=O)Nc3ccccc3)cccc2C(=O)N([C@H](C)CO)C[C@@H]1C,-16%,2%,-17%,x,x
CCOC(=O)COc1ccc(C2CC(C)=NN2c2ccccc2)cc1 (stereo not drawn),5%,4%,-18%,9%,-7%
O=C(OCc1ccc(Cl)cc1)c1ccccc1C(=O)c1ccccc1,-13%,-8%,-5%,37%,-10%
CC1CCCN(C(=O)C2CCN(c3ncnc4c3nc3n4CCCCC3)CC2)C1 (stereo not drawn),u,1%,23µM*,3%,2%
COc1ccc(CNC(=O)C2(c3ccc(Cl)cc3)CC2)cc1,-26%,3%,-28%,10%,5%
N#CCCn1cc(/C=N/NC(=O)c2ccncc2)c(-c2ccc(F)cc2)n1,5%,3%,-1%,-2%,6%
CCCCNC(=O)c1nc(C2CCN(S(=O)(=O)c3ccc(F)c(F)c3)CC2)oc1-c1ccccc1,10µM*,x,6.5µM*,x,x
COC(=O)c1ccccc1Sc1snnc1C,-1%,-11%,-9%,1%,-2%
COCc1cc(C)nc(SCC(=O)Nc2ccc(C)c(C)c2)c1C#N,-13%,-3%,-23%,-35%,-16%
COc1ccc(-c2csc(NC(=O)CSc3ccc(Br)cc3)n2)c(OC)c1,18µM*,8%,16µM*,-3%,-3%
CC(=O)N1CCCc2cc(S(=O)(=O)NCc3cccc(C)c3)ccc21,u,5%,21µM*,x,x
Cc1cccc(NC(=O)CSc2nnnn2-c2cccnc2)c1,-25%,2%,-16%,-8%,2%
CCc1ccc2ncc(S(=O)(=O)c3ccc(Cl)cc3)c(N3CCN(CC)CC3)c2c1,u,2%,16µM*,x,x
CCN(c1ccc(OC)cc1)S(=O)(=O)c1nnc(NC(=O)C(C)C)s1,10%,x,-2%,-6%,0%
COc1ccccc1CN=Cc1[nH]c2ccc(Br)c(Cl)c2c1O,u,3%,u,-101%,11µM*
COc1ccc(NC(=O)Cn2cnc3ccc(S(=O)(=O)N4CCC(C)CC4)cc3c2=O)cc1OC,26µM*,2%,u,x,x
O=C(CSc1n[nH]c(-c2ccccc2O)n1)N1CCOCC1,-8%,6%,-20%,-23%,-8%
O=C(CCN1C(=O)/C(=C/c2ccccc2Cl)SC1=S)NCCCN1CCOCC1,u,9%,u,-43%,-24%
CC(C)(C)S(=O)(=O)c1cnc2c(-c3ccc(F)cc3)cnn2c1N,u,-2%,u,4.5µM*,-4%
Cc1cc(NC(=O)c2cnn3c(C(F)(F)F)cc(-c4ccccc4)nc23)no1,13µM*,2%,23µM*,3%,-14%
O=C(Cc1c(F)cccc1Cl)Nc1ccon1,-7%,-1%,-16%,30%,2%
